Screening data deposited in PubChem BioAssay by several laboratories.
M1 ag: agonists of M1 muscarinic receptor; 3% of 64,000 active; CHO-M1 cells, Fluo-4 calcium fluorescence, agonist mode; hits give high values; AID 626; B-score at 10 µM;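 active means fluorescence rise, raw or as B-score row- and column-corrected plate score, outside the 99.7% band of its plate's samples, either direction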
mHtt clearance: compounds clearing mutant huntingtin protein; HeLa Exon1htt(103Q)mCFP, aggregate imaging; zero = plate's median compound well; inhibition, % at 1.5 µM; 0.42% of 47,000 active; AID 853;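 active means inhibition of aggregate fluorescence above about 70%, also judged a hit by eye on the cell image, limit read from the data, passing the limit was not always enough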;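 further: cells exposed to compound for three days before fixation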
M1 antagonist: antagonists of rat M1 muscarinic receptor; P08482; CHO-M1 cells, Fluo-4 calcium, ACh EC80 antagonist mode; hits give low values; B-score at 10 µM; 3.4% of 64,000 active; AID 628;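 active means calcium fluorescence response, raw or row-and-column corrected B-score, differing from the plate sample mean either way at a set confidence level, mostly lower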
Target sequence (P08482 whole entry, looked up): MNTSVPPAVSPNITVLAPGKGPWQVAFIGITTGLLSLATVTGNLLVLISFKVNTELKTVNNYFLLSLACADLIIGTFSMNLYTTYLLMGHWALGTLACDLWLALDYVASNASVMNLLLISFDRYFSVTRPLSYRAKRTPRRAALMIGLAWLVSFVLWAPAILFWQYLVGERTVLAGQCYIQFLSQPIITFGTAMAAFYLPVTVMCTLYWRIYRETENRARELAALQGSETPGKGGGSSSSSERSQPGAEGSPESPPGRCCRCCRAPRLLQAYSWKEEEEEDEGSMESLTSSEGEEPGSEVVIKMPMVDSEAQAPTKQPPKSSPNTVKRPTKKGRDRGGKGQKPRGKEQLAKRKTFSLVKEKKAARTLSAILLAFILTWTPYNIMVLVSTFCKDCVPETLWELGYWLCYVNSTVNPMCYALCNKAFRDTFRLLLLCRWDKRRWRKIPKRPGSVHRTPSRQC
D1 allo mod: D1 dopamine receptor (human) allosteric modulation; AID 641; HEK293 D1, CRE-luciferase, dopamine EC30 potentiation; actives deviate in either direction; 5.9% of 58,000 active; B-score at 10 µM;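 active means luminescence count or its row- and column-corrected plate score outside the 99.7% band of the plate's sample wells, on either side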
D1 PAM confirm: D1 receptor (human) allosteric modulation, confirmed | shares compounds with D1 allo mod | 88% of 2,200 active | luminescence at 10 µM | HEK293 D1 CRE-luciferase, dopamine EC30 potentiation; hits give high values;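 active means luminescence in either of two replicates above the same-plate mean plus 3 SD of the low-dose dopamine control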
D1 ag no DA: D1 (human) signaling in absence of dopamine. shares compounds with D1 allo mod. HEK293 D1 CRE-luciferase, luminescence, no dopamine; hits give high values. 0.8% of 1,900 active. luminescence at 10 µM; in the data active means luminescence above about 3900
Isoprot counter: alters isoproterenol CRE-luciferase response in HEK293 cells | AID 647 | 63% of 2,200 active | HEK293 D1 CRE-luciferase, isoproterenol EC30 counter-screen; hits give high values | shares compounds with D1 allo mod | luminescence at 10 µM;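 active means luminescence in either replicate above plate mean of wells with a partly effective reference agonist dose plus 3 SD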;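 further: isoproterenol raises cAMP through native beta-adrenoceptor Gs so signal bypasses D1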
An asterisk follows results filed as active; ? = inconclusive; . = not tested or not shown. The list is not random: actives were taken first. Their share in the collection is about 9.1%.

SMILES | M1 ag | mHtt clearance | M1 antagonist | D1 allo mod | D1 PAM confirm | D1 ag no DA | Isoprot counter
CCOc1ccc(CC(=O)Nc2c(C(N)=O)oc3ccccc23)cc1OCC | 1 | . | 0.36 | 4.5* | 7352* | 1544 | 3564
Cc1ccc(CCNS(=O)(=O)c2cnc[nH]2)cc1 | 1 | . | -0.2 | 3.2* | 6464* | 1552 | 2536
OC(CNC1CCCCC1)CN1CCN(CC(O)CNC2CCCCC2)CC1 (configuration not stated) | -0.36 | . | 0.48 | -0.063 | . | . | .
Cc1ncsc1C(=O)Nc1nc2c(s1)CCCC2 | 0.76 | -10 | -0.038 | -1.5 | . | . | .
CC1(C)CC(c2csc(N)n2)CCO1 (configuration not stated) | -0.92 | -7 | -0.72 | 0.19 | . | . | .
NC(=O)COc1c(-c2ccccc2)oc2ccccc2c1=O | -0.17 | . | 0.2 | 2.6* | 15448* | 1588 | 3600*
Cc1cnc(C(=O)Nc2ccccc2-c2ccc(C)o2)cn1 | -0.04 | . | -0.14 | . | . | . | .
CCn1cc(C(=O)Nc2cccc(C(=O)OC)c2)c(=O)c2ccc(C)nc21 | -0.19 | . | -0.38 | 0.17 | . | . | .
CC(c1ccccc1)N1C(=O)c2ccccc2C1O (configuration not stated) | . | 24 | . | . | . | . | .
COc1ccc(-c2ccc(SCC(=O)NCc3ccco3)nn2)cc1OC | -0.02 | . | -0.53 | 15* | 17224* | . | 5532*
COc1ccc(-c2nnc(SCC(=O)NC(C)c3ccccc3)o2)cc1OC (configuration not stated) | -0.05 | -27 | -0.81 | 1.8 | . | . | .
COc1ccc(-c2nnc3n2N=C(c2ccccc2)CS3)cc1OC | -0.48 | . | 0.58 | 1.6 | . | . | .
COC(=O)n1c(SC)nc2ccccc21 | 0.1 | -8 | -1.3 | 5.6* | 11396* | 1220 | 3740*
C=CCNc1sc(C(=O)c2cccs2)c(N)c1C#N | . | . | . | 16* | 22248* | 1616 | 3772*
CC(=O)Nc1ccc(Oc2cc(C#N)c(C#N)cc2N2CCCCCC2)cc1 | -0.92 | 11 | 0.12 | 4.9* | 8364* | 1744 | 3860*
CSc1ncc(Cl)c(C(=O)NCc2ccc3c(c2)OCO3)n1 | -1.1 | -82 | 1.4 | 12* | 16252* | 1504 | 3100*
COc1ccc(OC)c(C2=Nn3c(nnc3C3CCCCC3)SC2)c1 | 0.44 | . | 0.61 | 16* | 17128* | . | 6380*
COc1ccc(S(=O)NC2CCCCC2)c(OC)c1C (configuration not stated) | . | 13 | . | . | . | . | .
Cc1cc(NCCCn2ccnc2)n2c(nc3ccccc32)c1C#N | -0.61 | -27 | 0.085 | 3.9* | 7832* | 1564 | 2312
O=C(CSc1nnnn1Cc1ccccc1)c1ccccc1 | 0.45 | -40 | 0.96 | 4* | 5880* | 1460 | 2584
CC1(C)CC(=O)C2=C(C1)OC(N)=C(C#N)C2c1cccc(OC(=O)c2ccco2)c1 (configuration not stated) | -0.066 | 13 | 0.51 | 6.3* | 5824* | 1580 | 2360
O=C(CSc1nnc(-c2ccc(O)cc2)n1Cc1ccco1)N1CCc2ccccc2C1 | 1.1 | . | 0.14 | 0.86 | . | . | .
COc1ccc(OC)c(C2=NOC(C(=O)Nc3cccc(C(C)=O)c3)C2)c1 (configuration not stated) | -1.2 | -61 | -0.0028 | 3.7* | 9256* | 1624 | 2976
CCOC(=O)c1sc(=S)n(CC)c1N | -0.86 | . | 0.029 | 5.1* | 10812* | 1584 | 3764
CCOC(=O)c1ccc(Nc2cc(C)nc3ncnn23)cc1 | -1.3 | ? | -0.37 | -0.6 | . | . | .
SMILES | M1 ag | mHtt clearance | M1 antagonist | D1 allo mod | D1 PAM confirm | D1 ag no DA | Isoprot counter
CCc1nnc(NC(=O)Nc2ccccc2OC)s1 | -0.3 | -18 | -0.071 | -0.087 | . | . | .
COc1ccc(CCNc2cc(=O)[nH]c(N)n2)cc1 | -0.2 | 51 | 0.73 | 0.056 | . | . | .
CCOC(=O)c1c(NC(=O)Cc2cccs2)sc(C(=O)N2CCCCC2)c1C | -0.21 | -28 | 0.028 | 12* | 17816* | 1812 | 6864*
N#CC1=C(N)N(c2ccccc2)C2=C(C(=O)CCC2)C1c1ccsc1 (configuration not stated) | 0.65 | . | 0.6 | 8.3* | 17976* | 1976 | 3340
CCOc1ccc(Cl)cc1S(=O)(=O)n1nnc2ccccc21 | 0.06 | . | -1.1 | 0.37 | . | . | .
Cc1c(C#N)c2ccccc2n1CC(=O)NCC1CCCO1 (configuration not stated) | -2 | 7 | -0.14 | 3.8* | 5268 | 1692 | 2976
COc1ccc(C2c3sc(=O)[nH]c3SC3C4CCC(C4)C23)cc1 (configuration not stated) | -0.036 | 2 | -0.55 | 16* | 27840* | 1724 | 4476*
Cc1ccc2c(c1)N(C(=O)CSc1nncn1C)C(C)(C)c1ssc(=S)c1-2 | . | 22 | . | 2.8* | 6228* | . | 2648*
C=CCSc1nnc2n(-c3ccccc3OC)c(=O)c3c4c(sc3n12)CCC4 | 0.33 | . | 0.031 | 5.7* | 11688* | 1704 | 3008
O=c1c2ccccc2nc(SCc2cccc(F)c2)n1Cc1ccco1 | -0.035 | -66 | -0.24 | 5.2* | 10716* | 1512 | 2960
Cc1nc2scc(-c3cccs3)c2c(=O)n1-n1cccc1 | 0.31 | 4 | 0.5 | 4.1* | 9316* | 1476 | 4324*
CCOC(=O)c1c(NC(=O)CSc2nnnn2CC)sc(C)c1C | -0.034 | 18 | 1.2 | 3.9* | 13084* | 1736 | 3424*
COc1ccc(C2=NOC(C(=O)Nc3cc(Br)ccc3O)C2)cc1OC (configuration not stated) | -1.3 | . | 1.6 | 38* | 25996* | 1720 | 8288*
CCc1nnc(NC(=O)CSc2nnc3scc(-c4ccc(C)cc4)n23)s1 | 1.2 | -10 | 1.1 | 0.24 | . | . | .
N#Cc1cc2c(nc1SCc1cccnc1)CCCCC2 | 0.97 | 58 | -1.5 | 10* | 23880* | 1748 | 7692*
CC1=CC(C)(C)N=C(NC#N)N1 | . | . | . | 3.8* | 9044* | 1768 | 2516
CCn1c(=O)n(CC(=O)Nc2cc(OC)c(OC)c(OC)c2)c(=O)c2ccccc21 | . | -5 | . | . | . | . | .
C=C(C)Cn1c(SCC#N)nc2ccccc2c1=O | -0.033 | -56 | -1 | 16* | 15044* | 1640 | 4668*
CCOc1cccc(N2C(=O)CC(NCc3ccc(S(N)(=O)=O)cc3)C2=O)c1 (configuration not stated) | -0.35 | 4 | -0.46 | 0.66 | . | . | .
CC(C)Oc1cccc(C(=O)O)c1 | 1.4 | -33 | 0.97 | 0.021 | . | . | .
CCN(CC)S(=O)(=O)c1ccc2c(c1)nc(SCc1nc3ccsc3c(=O)[nH]1)n2CC | -0.52 | -34 | -0.82 | 1.8 | . | . | .
CCN(CC)c1nc(C#N)nc(N(CC)CC)n1 | 0.22 | . | 0.43 | 14* | 15976* | 1596 | 3548*
c1ccc(-c2nnc3sc(CN4CCc5ccccc54)cn23)cc1 | 0.7 | 0 | -0.74 | 2.6* | 15088* | 1624 | 2828
